Bioassay records from PubChem BioAssay.
HSP90 inh = blocks HSP90-mediated luciferase refolding in reticulocyte lysate; Rabbit reticulocyte lysate, luciferase refolding luminescence, 3 h; inhibition, % at 5.6 µM; actives 0.91% (n = 290,000);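 active = inhibition above the screen-wide mean plus 3 SD, computed separately per campaign, cut at about 16% in these data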;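 also: 0% = DMSO wells and 100% = 60 µM geldanamycin wells; inhibitors lower the luminescence because luciferase stays unfolded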
PPC-1+TRAIL kill = kills PPC-1 cancer cells in the presence of TRAIL; cell killing (% activity), % at 4 µM or 5 µM; actives 0.41% (n = 220,000); PPC-1 cells + TRAIL, ATPLite viability luminescence;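 active = cell killing above 50% in the first pass at 4 µM, then a duplicate retest at 5 µM averaging 50% or more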;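 also: plate controls were cells with TRAIL plus DMSO for no effect and medium-only wells lacking cells for full effect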
STAT1 blocker = STAT1 signaling inhibition | NIH 3T3 STAT1-luciferase reporter, IFN-gamma, luminescence | inhibition, % at 5.5 µM | actives 0.35% (n = 200,000) | AID 920;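 active = inhibition above a set limit, the mean inhibition across all tested compounds plus 3 SD, cut at about 34% in these data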;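 also: 0% = IFN-gamma with DMSO and 100% = IFN-gamma with 300 µM nifuroxazide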
C8 TRAIL sens = sensitizes caspase-8 expressing cells to TRAIL | NB7+C8 cells + TRAIL, ATPlite viability luminescence | inhibition (viability loss, TRAIL sensitization), % at 10 µM | actives 1% (n = 360,000);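 active = compounds causing at least 50% loss of cell viability in the single-dose screen, relative to plate controls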
HSF1 inh = HSF1 inhibition. NIH3T3-HGL HSE-luciferase, MG132-induced, luminescence 8 h; stronger effect = lower value. activity change, negative = inhibition, % at 7.5 µM (by protocol). actives 0.77% (n = 300,000);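 active = more than half of replicate wells show activity change below -50%, luminescence cut by over half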;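 also: luciferase reports HSF-1 transcriptional activity via heat shock element; 0% = median of DMSO wells and -100% = zero luminescence signal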
STAT3 inh = reduces IL-6 driven STAT3 reporter signal. actives 0.89% (n = 190,000). U3A cells, IL-6 STAT3-luciferase reporter, luminescence; host cell line lacks STAT1. inhibition, % at 5.5 µM;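 active = inhibition above the mean inhibition across all screened compounds plus 3 SD, cut at about 44% in these data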;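 also: 0% = DMSO only wells and 100% = 100 µM nifuroxazide control wells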
Active calls of the source: *; ? = inconclusive; · = no result given. A selection: hits, their analogues and other compounds. The true share with any hit is near 2.4%.

SMILES | HSP90 inh | PPC-1+TRAIL kill | STAT1 blocker | C8 TRAIL sens | HSF1 inh | STAT3 inh
Cc1cc(N/N=C/c2ccc(O)c(C)c2O)nc(-c2ccccc2O)n1 | -2 | 64* | -25 | 45 | -59* | 3
CN(Cc1ccccc1)C(=O)c1ccc(Nc2nc(C(N)Cc3ccc(C(F)(F)F)cc3)cs2)nc1 (centres undefined) | · | · | · | 93* | · | ·
O=C(N/N=C/c1c[nH]c2ccccc12)c1ccc2c(c1)OCCO2 | -2 | 44 | · | 76* | -43 | ·
CCCCCNC(=O)C(c1ccc(-c2ccccc2)cc1)n1c(=O)c(-c2cc3ccccc3[nH]2)nc2ccccc21 (centres undefined) | · | · | · | 12 | · | ·
COc1ccccc1Cc1c(-c2ccc(Cl)cc2)nc2ccc(Br)cn12 | · | · | · | 35 | · | ·
COc1ccc([C@@H]2C[C@@H](c3ccccc3)Oc3c(C)ccc(C(C)C)c32)cc1 | · | · | · | · | -66* | ·
CC1(CC(=O)N/N=C/c2cc(Br)c(O)cc2O)OCCO1 | 0 | 13 | 3 | -29 | -5 | 0
C/C(=N\NC(=O)c1c(Br)c(C)nn1C)c1cccc(NC(=O)c2ccccc2F)c1 | -2 | -27 | -5 | 10 | 11 | 18
CCC(=O)N1CCc2cc(S(=O)(=O)NC(C(=O)NCc3ccc(C)cc3)C(C)C)ccc21 (centres undefined) | -1 | 20 | -3 | 2 | -48 | 0
Nc1nc(F)nc2c1ncn2[C@@H]1O[C@H](CO)[C@@H](O)[C@@H]1O | 3 | 16 | 9 | 12 | 1 | 1
O=C(Cc1cccs1)NCCCc1ccccc1 | -3 | -2 | -11 | -2 | -8 | 1
Cc1cc(C2=NNC(=NCCc3ccccc3)SC2)c(C)n1-c1c(C)n(C)n(-c2ccccc2)c1=O | -1 | 2 | · | -19 | 5 | ·
O=C(CCS(=O)(=O)c1ccccc1)Nc1cccc(-c2nc3ccccc3s2)c1 | 1 | 22 | -16 | 54* | 20 | 9
CN(C)S(=O)(=O)c1ccc(C(=O)Nc2nnc(SCC(=O)N3CCOCC3)s2)cc1 | · | · | · | 60* | · | ·
COC(=O)C[C@H]1C=C[C@@H](NC(=O)Nc2c(C)noc2C)[C@@H](CO)O1 | · | · | · | 6 | · | ·
Cc1ccc(Nc2nc(-c3cccs3)cs2)nc1 | 17* | 30 | 64* | 65* | -24 | 80*
COc1ccc(-n2nc(C(=O)NCC(=O)N3CCN(c4ccccc4F)CC3)c3ccccc3c2=O)cc1 | -1 | · | · | 72* | 11 | ·
Cc1cccc(C)c1NC(=O)C1c2ccccc2OCC(=O)N1C1CC1 (centres undefined) | · | · | · | 4 | · | ·
O=C(COC(=O)c1ccccc1)NC1CCCCCC1 | · | · | · | 4 | · | ·
COCC(C)n1c(C)cc(C(=O)COC(=O)C2=NN(c3ccccc3)C(=O)CC2)c1C (centres undefined) | 5 | -5 | 5 | 8 | 0 | 0
O=C(CCl)N1CCCC1c1ccc2c(c1)OCCO2 (centres undefined) | 1 | · | · | 65* | -63* | ·
Cc1cc(C)cc(Cn2ncc(Cl)c(Cl)c2=O)c1 | -1 | 20 | 7 | · | 88 | -6
c1ccc(Oc2cccc(OCCn3cncn3)c2)cc1 | 4 | 9 | 6 | -12 | -57* | 1
Cc1cc(Nc2nc(Cl)c(Cl)cc2Cl)n(-c2ccccc2)n1 | 26* | 11 | 2 | 7 | -8 | -45
CS(=O)(=O)c1ccccc1-c1nc(-c2ccc(C(F)(F)F)cc2)no1 | 1 | -1 | 11 | -8 | 0 | 24
SMILES | HSP90 inh | PPC-1+TRAIL kill | STAT1 blocker | C8 TRAIL sens | HSF1 inh | STAT3 inh
COc1ccc(C2=NN(C(=O)COC(=O)c3ccc(S(C)(=O)=O)c([N+](=O)[O-])c3)C(c3ccco3)C2)cc1 (centres undefined) | · | · | · | 90* | · | ·
CCN1CCN(Cc2ccc(NC(=O)c3ccc(C)c(NC(=O)c4ccno4)c3)cc2C(F)(F)F)CC1 | · | 15 | · | 23 | ? | ·
CCOC(=O)Cc1csc(NC(=O)c2cc3c(s2)CCCC3)n1 | 9 | 48 | -1 | 54* | 8 | 2
O=S(=O)(NCc1ccncc1)c1ccc(F)c(F)c1 | · | · | · | -4 | · | ·
CC(O)CNCCCOc1ccccc1OCc1ccccc1 (centres undefined) | 17* | 2 | -3 | -7 | -11 | 9
COc1cccc(Cn2c(NCc3cccnc3)nc3c2c(=O)n(C)c(=O)n3C)c1 | -1 | 39 | 15 | 82* | -1 | 24
Cc1ccc(-c2csc(SCC(=O)c3c(N)n(C4CC4)c(=O)[nH]c3=O)n2)cc1 | · | · | · | -1 | · | ·
O=c1c2ccccc2cnn1CCOc1ccccc1 | 68* | 43 | 44* | 38 | -9 | 90*
